PubChem BioAssay (NCI)
About 79,000 compounds went through this panel and 15% of them were active in at least one assay; those are over-represented in the sample as a whole. Activity calls are given as the source filed them. No stated cut-off is given here; in the data, active means growth inhibition above about 70%; inactive means the rest.

How the values were obtained:
[1] = NCI Yeast Anticancer Drug Screen. Data for the rad50 strain (AID 155);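 further: 0% = growth of vehicle-only cultures of the same strain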; details: S. cerevisiae rad50 strain growth inhibition, stronger effect = higher value
In short: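 Genetically altered yeast (DNA repair pathway); compound treatment; growth inhibition vs vehicle ctrl.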

[2] = NCI Yeast Anticancer Drug Screen. Data for the mec2-1 strain (AID 157); details: S. cerevisiae mec2-1 strain, stronger effect = higher value
In short: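 Vehicle-treated cultures served as reference for growth inhibition of compound-exposed mec2-1 yeast.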

[3] = NCI Yeast Anticancer Drug Screen. Data for the sgs1 mgt1 strain (AID 161);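 further: 0% = growth of cultures given vehicle only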; details: S. cerevisiae sgs1 mgt1 strain, stronger effect = higher value
In short: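 Genetically altered yeast, compound exposure, growth inhibition relative to vehicle.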

[4] = NCI Yeast Anticancer Drug Screen. Data for the cln2 rad14 strain (AID 165);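 further: 0% = growth equal to vehicle treated cultures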; details: S. cerevisiae cln2 rad14 strain, stronger effect = higher value
In short: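 Each compound was tested on cln2 rad14 yeast. Inhibition of growth was calculated against vehicle-exposed controls.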

[5] = NCI Yeast Anticancer Drug Screen. Data for the bub3 strain (AID 167); details: S. cerevisiae bub3 mutant strain, stronger effect = higher value
In short: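 Yeast carrying a defined mutation is treated with each compound, and growth is compared with that of vehicle-exposed cells to give inhibition.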

[6] = NCI Yeast Anticancer Drug Screen. Data for the mlh1 rad18 strain (AID 175); details: S. cerevisiae mlh1 rad18 strain growth inhibition, stronger effect = higher value
In short: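 Vehicle-treated cultures served as the reference for growth inhibition in a yeast strain carrying DNA damage repair alterations exposed to each compound.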

[7] = at 5.0 µM (retest, dose inferred, filed as 0.5)
[8] = at 50.0 µM (retest, dose inferred, filed as 5.0)

Measured: growth inhibition

Cc1ccc(Nc2nc(C)c(C(=O)C/C(=N\NC(N)=S)C(=O)Nc3ccc(Cl)cc3C)s2)cc1
inactive: [1]; [7] -6% | [1]; [8] 19% | [2]; [7] -12% | [2]; [8] -3% | [2]; at 50.0 µM 17.2% | [3]; [7] -3% | [3]; [8] 11% | [4]; [7] -8% | [4]; [8] 10% | [4]; at 50.0 µM 34.6% | [5]; [7] -19% | [5]; [8] 5% | [5]; at 50.0 µM 33% | [6]; [7] 12% | [6]; [8] -9% | [6]; at 50.0 µM 57.1%
active: [1]; at 50.0 µM 71.5% | [3]; at 50.0 µM 82.3%

CCOc1ccccc1/C=N/Nc1nnc(N/N=C/c2ccccc2OCC)c2ccccc12
inactive: [1]; [7] 0% | [1]; [8] 42% | [1]; at 50.0 µM 44% | [2]; [7] 9% | [2]; [8] 64% | [2]; at 50.0 µM 48.8% | [3]; [7] -24% | [3]; [8] 38% | [3]; at 50.0 µM 41.5% | [4]; [7] -10% | [4]; [8] 58% | [4]; at 50.0 µM 45.2% | [5]; [7] -4% | [5]; [8] 54% | [5]; at 50.0 µM 44.2% | [6]; [7] 7% | [6]; at 50.0 µM 43.9%
active: [6]; [8] 80%

CCN(c1ccc(C=O)cc1)c1ccc([N+](=O)[O-])cc1[N+](=O)[O-]
inactive: [1]; [7] 3% | [1]; [8] 33% | [1]; at 50.0 µM 50.5% | [2]; [7] -1% | [2]; [8] 30% | [2]; at 50.0 µM 26.2% | [3]; [7] 3% | [4]; [7] 1% | [4]; [8] 11% | [4]; at 50.0 µM 18.2% | [5]; [7] 2% | [5]; [8] 23% | [5]; at 50.0 µM 7.85% | [6]; [7] 8% | [6]; [8] 59% | [6]; at 50.0 µM 38.7%
active: [3]; [8] 70% | [3]; at 50.0 µM 74%

CSC1=NSC(c2ccccc2)=C(c2ccccc2)S1
inactive: [1]; [7] 7% | [1]; [8] 9% | [1]; at 50.0 µM 7.95% | [2]; [7] -15% | [2]; [8] 10% | [2]; at 50.0 µM -1.45% | [3]; [7] -11% | [3]; [8] 0% | [3]; at 50.0 µM 27.8% | [4]; [7] 33% | [4]; at 50.0 µM 62.5% | [5]; [7] 9% | [5]; [8] 43% | [5]; at 50.0 µM 43.1% | [6]; [7] 5% | [6]; [8] 16% | [6]; at 50.0 µM 10.2%
active: [4]; [8] 88%

Nc1ccc2c(SCCCCCCCCSc3c4ccccc4nc4cc(N)ccc34)c3ccccc3nc2c1
inactive: [1]; [7] 1% | [1]; at 50.0 µM 48.9% | [2]; [7] 1% | [2]; [8] 67% | [2]; at 50.0 µM 9.15% | [3]; [7] -2% | [3]; at 50.0 µM 22.9% | [4]; [7] -4% | [4]; [8] 32% | [4]; at 50.0 µM 33.2% | [5]; [7] -3% | [5]; at 50.0 µM -4.05% | [6]; [7] 2% | [6]; at 50.0 µM 32%
active: [1]; [8] 74% | [3]; [8] 72% | [5]; [8] 72% | [6]; [8] 94%

S=C(NCCc1ccccc1)N/N=C/c1ccc(Cl)cc1
active: [1]; at 50.0 µM 85.7% | [2]; at 50.0 µM 74.3% | [3]; at 50.0 µM 83.5% | [4]; at 50.0 µM 83% | [5]; at 50.0 µM 85.6% | [6]; at 50.0 µM 80.9%
inactive: [1]; [7] 52% | [1]; [8] 57% | [2]; [7] 36% | [2]; [8] 54% | [3]; [7] 54% | [3]; [8] 61% | [4]; [7] 34% | [4]; [8] 45% | [5]; [7] 52% | [5]; [8] 65% | [6]; [7] 61% | [6]; [8] 67%

C/C(=N\NC(=S)Nc1ccc(Cl)cc1)c1nc2ncccc2[nH]1
inactive: [1]; [7] 3% | [2]; [7] -6% | [3]; [7] 0% | [4]; [7] -38% | [5]; [7] -28% | [6]; [7] -1%
active: [1]; [8] 98% | [1]; at 50.0 µM 89.8% | [2]; [8] 98% | [2]; at 50.0 µM 90.2% | [3]; [8] 96% | [3]; at 50.0 µM 85.2% | [4]; [8] 99% | [4]; at 50.0 µM 87.9% | [5]; [8] 95% | [5]; at 50.0 µM 90.1% | [6]; [8] 98% | [6]; at 50.0 µM 85.4%

CC(=O)OC12CCC3C4CC=C5CC(O)CCC5(C)C4C(=O)C3C1(C)N1CC(C)CC(O)C1C2C (centres undefined)
active: [1]; at 50.0 µM 74.5% | [5]; [8] 74%
inactive: [1]; [7] 7% | [1]; [8] 40% | [2]; [7] 10% | [2]; [8] 42% | [2]; at 50.0 µM 59.5% | [3]; [7] 5% | [3]; [8] 68% | [3]; at 50.0 µM 62.2% | [4]; [7] 18% | [4]; [8] 62% | [4]; at 50.0 µM 56.9% | [5]; [7] 16% | [5]; at 50.0 µM 64.2% | [6]; [7] -23% | [6]; [8] 59% | [6]; at 50.0 µM 47%

O=[N+]([O-])c1ccc(Sc2ccc([N+](=O)[O-])o2)o1
active: [1]; [7] 93% | [1]; [8] 99% | [1]; at 50.0 µM 99.2% | [2]; [7] 94% | [2]; [8] 100% | [2]; at 50.0 µM 99.5% | [3]; [7] 97% | [3]; [8] 100% | [3]; at 50.0 µM 99.4% | [4]; [7] 71% | [4]; [8] 99% | [4]; at 50.0 µM 99.2% | [5]; [7] 96% | [5]; [8] 99% | [5]; at 50.0 µM 99.5% | [6]; [7] 98% | [6]; [8] 99% | [6]; at 50.0 µM 99.1%

O=C1Nc2c(Cl)cc(Cl)cc2/C1=N/N=C/c1ccco1
active: [1]; [8] 84% | [2]; [8] 83% | [4]; [8] 74% | [5]; [8] 83% | [6]; [8] 94% | [6]; at 50.0 µM 89.2%
inactive: [1]; [7] 24% | [1]; at 50.0 µM 52.6% | [2]; [7] 26% | [2]; at 50.0 µM 53.4% | [3]; [7] 28% | [3]; [8] 68% | [3]; at 50.0 µM 67.3% | [4]; [7] 28% | [4]; at 50.0 µM 63.2% | [5]; [7] 21% | [5]; at 50.0 µM 55.4% | [6]; [7] 37%

Brc1ccc2[nH]c3nc4ccc5ccccc5c4nc3c2c1
active: [4]; at 50.0 µM 71%
inactive: [1]; [7] 2% | [1]; [8] 1% | [1]; at 50.0 µM -2.35% | [2]; [7] 3% | [2]; [8] 1% | [2]; at 50.0 µM 20.8% | [3]; [7] 0% | [3]; [8] 0% | [3]; at 50.0 µM 7.15% | [4]; [7] 6% | [4]; [8] -1% | [5]; [7] 6% | [5]; [8] 0% | [5]; at 50.0 µM 12.4% | [6]; [7] 6% | [6]; [8] 2% | [6]; at 50.0 µM -3.25%

CCCCCC(CCCCC)OC(=O)CCN(CCCCC)CCCCC
active: [1]; [8] 81% | [1]; at 50.0 µM 74% | [2]; [8] 86% | [3]; [8] 97% | [3]; at 50.0 µM 84% | [4]; [8] 75% | [4]; at 50.0 µM 72% | [5]; [8] 87% | [6]; [8] 94%
inactive: [1]; [7] 2% | [2]; [7] 6% | [2]; at 50.0 µM 46.1% | [3]; [7] 14% | [4]; [7] 5% | [5]; [7] 1% | [5]; at 50.0 µM 51.9% | [6]; [7] 3% | [6]; at 50.0 µM 68.9%

Cc1c(CCCl)c(N=[N+]=[N-])n2c(nc3ccccc32)c1C#N
active: [1]; at 50.0 µM 83.8% | [2]; at 50.0 µM 71.2% | [5]; at 50.0 µM 78.2%
inactive: [1]; [7] 31% | [1]; [8] 46% | [2]; [7] 27% | [2]; [8] 45% | [3]; [7] 23% | [3]; [8] 51% | [3]; at 50.0 µM 56.6% | [4]; [7] 20% | [4]; [8] 34% | [4]; at 50.0 µM 63.4% | [5]; [7] 23% | [5]; [8] 57% | [6]; [7] 28% | [6]; [8] 48% | [6]; at 50.0 µM 56.5%
